Eight molecules from PubChem BioAssay (NCI) can be followed below.

This is part of a sample that, as a whole, favours compounds with a hit. Of some 83,000 tested, about 20% had one in any assay.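 Values shown are percent growth following 48 h exposure of cells in 96-well plates to a single concentration of compound; below 10 was considered active.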 Unmarked numbers belong to inactive results. Activity calls are given as the source filed them.

Among the test systems are NCI-H23 lung; NCI-H226 lung; NCI-H322M lung; HOP-62 NSCLC; NCI-H460 lung; HOP-92 NSCLC; NCI-H522 lung; A549/ATCC NSCLC; 786-0 renal; COLO 205 colon; DU-145 prostate; K-562 leukemia; MALME-3M melanoma; MDA-MB-231 breast; RXF 393 renal; SF-268 CNS; SF-295 CNS; SF-539 CNS; M14 melanoma; UACC-257 melanoma.
Assay in all cases: NCI-60 one-dose screen, 48 h (100 = growth as untreated, 0 = no growth, -100 = all killed)
Common to all, as to conditions: 10 µM unless noted

For the molecule `COc1cccc(-c2nn(-c3ccccc3)cc2-c2ccnc(NCCCNS(=O)(=O)c3ccccc3)c2)c1`, the growth with NCI-H23 lung was 44.3%; with NCI-H226 lung, 35.1%; in the assay on NCI-H322M lung, 59.3%; in the assay with HOP-62 NSCLC it was 64.3%; with NCI-H460 lung, 31.8%; in the assay with HOP-92 NSCLC it was 18.9%. The growth is 31.1% in the assay on NCI-H522 lung; 35.8% in the assay with A549/ATCC NSCLC; 43.2% in the assay on 786-0 renal; 17.1% with COLO 205 colon; 52% with DU-145 prostate; 9.59% (active) in the assay with K-562 leukemia. Moreover, the growth in the assay with MALME-3M melanoma is 68.7%; in the assay on MDA-MB-231 breast, 20.6%; in the assay with RXF 393 renal, 36.4%; with SF-268 CNS, 47.1%; with SF-295 CNS, 16.8%; in the assay on SF-539 CNS it was 57.5%. The growth with M14 melanoma is 29.9%.
In the case of `Fc1ccc(NCc2nnc(-c3ccc(Cl)cc3)o2)cc1`, the growth with NCI-H23 lung was 70.1%; in the assay on NCI-H226 lung, 71.8%; with NCI-H322M lung, 82.5%; with HOP-62 NSCLC, 84.6%; with NCI-H460 lung, 83.7%; in the assay with HOP-92 NSCLC, 67%. Moreover, the growth in the assay with NCI-H522 lung is 56.5%; in the assay on A549/ATCC NSCLC, 66.1%; with 786-0 renal it was 87.8%; in the assay on COLO 205 colon, 90%; in the assay with DU-145 prostate, 95.5%; in the assay on K-562 leukemia, 53.8%. Moreover, the growth in the assay on MALME-3M melanoma was 93.8%; in the assay on MDA-MB-231 breast it was 55.6%; with RXF 393 renal, 84.8%; in the assay on SF-268 CNS it was 77.9%; in the assay with SF-295 CNS it was 77.9%; in the assay on SF-539 CNS it was 90.6%. Also, the growth in the assay with UACC-257 melanoma is 68.4%; with M14 melanoma, 77.9%.
For the molecule `Cc1cc(Cl)nc(N(CCCNc2ccnc3cc(Cl)ccc23)Cc2ccco2)n1`, the growth was 8.17% (active) in the assay on NCI-H23 lung; 24.1% with NCI-H226 lung; 42.8% with NCI-H322M lung; 25.7% in the assay with HOP-62 NSCLC; 16.7% in the assay with NCI-H460 lung; -3.26% (active) in the assay on HOP-92 NSCLC. In addition, the growth with NCI-H522 lung is 13.8%; in the assay on A549/ATCC NSCLC it was 29.2%; in the assay with 786-0 renal, 19.5%; in the assay with COLO 205 colon, -54.5% (active); with DU-145 prostate, 46.2%; in the assay with K-562 leukemia, 0.302% (active). Besides, the growth is 4.4% (active) in the assay with MALME-3M melanoma; 22.9% in the assay with MDA-MB-231 breast; 26.6% with RXF 393 renal; 52.5% in the assay with SF-268 CNS; 20.6% in the assay with SF-295 CNS; 20.1% in the assay with SF-539 CNS. Also, the growth in the assay on UACC-257 melanoma was 23.3%; in the assay with M14 melanoma it was -6.17% (active).
`COc1ccc(/C=C/C(=O)NCC(C)O)cc1` (stereo not given): the growth is 93.5% in the assay with NCI-H23 lung; 91.5% in the assay on NCI-H226 lung; 94.5% with NCI-H322M lung; 89.1% in the assay on HOP-62 NSCLC; 101% with NCI-H460 lung; 101% with HOP-92 NSCLC. Moreover, the growth in the assay on NCI-H522 lung was 85%; in the assay on A549/ATCC NSCLC, 83.2%; in the assay with 786-0 renal it was 100%; with COLO 205 colon, 104%; in the assay with DU-145 prostate it was 103%; in the assay with K-562 leukemia it was 122%. The growth is 101% in the assay with MALME-3M melanoma; 100% with MDA-MB-231 breast; 90.7% with RXF 393 renal; 94% in the assay on SF-268 CNS; 99.7% in the assay on SF-295 CNS; 92.8% in the assay on SF-539 CNS. The growth with M14 melanoma is 101%.
As for `COc1ccc(O)c(-c2cc(-c3ccc(Cl)cc3)c(C#N)c(=O)[nH]2)c1`, the growth was 69.6% with NCI-H23 lung; 89.1% with NCI-H226 lung; 101% in the assay with NCI-H322M lung; 64% in the assay on HOP-62 NSCLC; 69.3% in the assay with NCI-H460 lung; 36% with HOP-92 NSCLC. The growth in the assay on NCI-H522 lung is 36.8%; in the assay with A549/ATCC NSCLC, 86.7%; in the assay with 786-0 renal, 68.3%; in the assay with COLO 205 colon, 95.2%; with DU-145 prostate it was 102%; in the assay with K-562 leukemia, 23.5%. Further, the growth with MALME-3M melanoma was 105%; with MDA-MB-231 breast, 61.2%; in the assay with RXF 393 renal it was 84.5%; in the assay with SF-268 CNS, 85.2%; with SF-295 CNS it was 61.5%; in the assay on SF-539 CNS, 52.4%. In addition, the growth with M14 melanoma was 49.9%.
With `COc1cccc(-c2nn(-c3ccccc3)cc2-c2ccnc(NCCCNS(=O)(=O)c3ccc(Cl)cc3)c2)c1`, the growth was 46.9% with NCI-H23 lung; 40.3% in the assay with NCI-H226 lung; 66.8% in the assay with NCI-H322M lung; 81.8% with HOP-62 NSCLC; 40.9% with NCI-H460 lung; 25.1% in the assay on HOP-92 NSCLC. The growth was 41.7% in the assay on NCI-H522 lung; 39.9% with A549/ATCC NSCLC; 37.4% in the assay on 786-0 renal; 15.1% in the assay on COLO 205 colon; 67.1% in the assay with DU-145 prostate; 11.6% in the assay with K-562 leukemia. Also, the growth in the assay on MALME-3M melanoma was 74.6%; in the assay on MDA-MB-231 breast, 23.5%; in the assay on RXF 393 renal it was 46.4%; in the assay on SF-268 CNS it was 56.1%; in the assay on SF-295 CNS it was 24.2%; in the assay on SF-539 CNS, 62.3%. For the same molecule, the growth with M14 melanoma was 33.4%.
As to `CCCCC[C@H]1C/C=C2/C(=O)C(Cl)=C[C@@H]2C/C=C\CCCC(=O)O1`, the growth in the assay with NCI-H23 lung was -34.5% (active); in the assay with NCI-H226 lung, -32.7% (active); with NCI-H322M lung, -74.2% (active); with HOP-62 NSCLC, -36.7% (active); with NCI-H460 lung it was -16.6% (active); in the assay with HOP-92 NSCLC it was -48.9% (active). For the same molecule, the growth in the assay on NCI-H522 lung is -73.1% (active); in the assay on A549/ATCC NSCLC, -35.6% (active); in the assay with 786-0 renal, -73.4% (active); in the assay with COLO 205 colon it was -63.1% (active); in the assay with DU-145 prostate it was -83.1% (active); in the assay with K-562 leukemia, 2.39% (active). Besides, the growth is -35.2% (active) in the assay with MALME-3M melanoma; -10.7% (active) in the assay on MDA-MB-231 breast; -90.9% (active) with RXF 393 renal; -37.1% (active) in the assay on SF-268 CNS; -35% (active) in the assay with SF-295 CNS; -76.7% (active) in the assay with SF-539 CNS. In addition, the growth in the assay on UACC-257 melanoma is -53.3% (active); in the assay on M14 melanoma, -52.8% (active).
On to `COC(=O)[C@]12CC[C@@H](C)[C@H](C)[C@@H]1C1=CC[C@@H]3[C@@]4(C)C(c5ncon5)=C[C@@](C)(CO)C4=CC[C@@]3(C)[C@]1(C)CC2`, for which the growth was -26.2% (active) in the assay on NCI-H23 lung; -34.7% (active) in the assay on NCI-H226 lung; 21.8% with NCI-H322M lung; -8.97% (active) with HOP-62 NSCLC; -33.4% (active) in the assay on NCI-H460 lung; -49.9% (active) with HOP-92 NSCLC. The growth is -77.5% (active) in the assay on NCI-H522 lung; 29.5% in the assay on A549/ATCC NSCLC; -23.8% (active) with 786-0 renal; -46% (active) in the assay on COLO 205 colon; -71.5% (active) with DU-145 prostate; -21.2% (active) with K-562 leukemia. For the same molecule, the growth was -73.6% (active) in the assay with MALME-3M melanoma; -49.3% (active) in the assay with MDA-MB-231 breast; -73.2% (active) with RXF 393 renal; -7.68% (active) in the assay on SF-268 CNS; -46.8% (active) in the assay with SF-295 CNS; -86.2% (active) in the assay with SF-539 CNS. Besides, in the assay on M14 melanoma, the growth is -58.5% (active).
